Source: PubChem BioAssay
Active and inactive are the calls of the source. Unless noted, how the calls were made is not given here.

Assays:
[1] = compounds binding Alexa647 anti-His antibody – biochemical, small-molecule microarray, 635 nm fluorescence, artefact control for SMM control protein annotation, primary screen (AID 1128); conditions: higher = more signal;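 further: score merges feature fluorescence with signal-to-noise for each printed compound spot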
[2] = test system: Human papillomavirus type 1a E7 protein (residues 1-88); assay: HPV1a E7 small-molecule binders, primary screen, biochemical, small-molecule microarray, residues 1-88, 635 nm (AID 1129); conditions: small-molecule microarray binding, fluorescence 635 nm; higher = more signal
[3] = molecular target: Focal adhesion kinase 1 (Homo sapiens) (UniProt Q05397); assay: PTK2 protein binding on printed compound slides – biochemical, small-molecule microarray, 635/667 nm fluorescence, BSA, DTT, primary screen (AID 1130); conditions: 635 nm fluorescence, higher = more signal;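 further: composite of spot emission at 667 nm and signal to noise over triplicate slides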
[4] = test system: Fibrinogen (Alexa647-labelled); assay: Alexa647-fibrinogen binding to printed small molecules – biochemical, small-molecule microarray, 635/667 nm fluorescence, artefact control for SMM control-protein annotation, profiling panel (AID 1131); conditions: fibrinogen-A647 binding fluorescence, higher = more signal;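 further: z-score merges 667 nm fluorescence with per-spot signal-to-noise over triplicate slides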
[5] = molecular target: Follistatin (Homo sapiens) (UniProt P19883); assay: FST protein binding to printed compounds – biochemical, small-molecule microarray, 635/667 nm fluorescence, primary screen (AID 1132); conditions: 635 nm fluorescence, higher = more signal
[6] = molecular target: Fibroblast growth factor 2 (Homo sapiens) (UniProt P09038); assay: basic fibroblast growth factor binding to printed compounds – biochemical, small-molecule microarray, 635/667 nm fluorescence, primary screen (AID 1133); conditions: FGF2, fluorescence 635/667, higher = more signal
[7] = JC-1 mitochondrial potential readout, lung cancer cells – cell-based, A549, JC-1 fluorescence, basal, 24 h, 100 nL, profiling panel (AID 1138); conditions: higher = more signal;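 further: A549 lung adenocarcinoma cells under basal conditions with no added stimulus; test concentration not given here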
Lefty1 = Lefty1 protein binding to printed compounds – biochemical, small-molecule microarray, 635/667 nm fluorescence, primary screen (AID 1139); conditions: fluorescence 635/667, higher = more signal
[8] = test system: wheat germ agglutinin (Triticum aestivum), Alexa647-labelled; assay: Alexa647-WGA lectin binding to printed small molecules – biochemical, small-molecule microarray, 635/667 nm fluorescence, artefact control for SMM control-protein annotation, profiling panel (AID 1140); conditions: WGA-A647 binding, 635 nm fluorescence, higher = more signal;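 further: score merges 667 nm feature emission with signal to noise over triplicate slides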
[9] = molecular target: Luciferin 4-monooxygenase (Photinus pyralis) (UniProt P08659); assay: inhibition of purified Photinus pyralis luciferase – biochemical, luminescence, purified enzyme, 2006 set, primary screen (AID 1141); conditions: purified firefly luciferase, SteadyGlo luminescence, 30 min; higher = more signal, called active from +8 up or from −8 down;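 further: cell-free assay with purified firefly luciferase at 100 ng per well in PBS; test concentration not given here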
[10] = test system: Wnt5a (protein binding on small-molecule microarray); assay: small molecules binding Wnt5a protein – biophysical, small-molecule microarray, 635/667 nm fluorescence, primary screen (AID 1142); conditions: 635 nm fluorescence, higher = more signal;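 further: fluorescence read at 667 nm with signal to noise per printed feature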
[11] = ATP-based viability of Huh7 replicon cells – cell-based, CellTiter-Glo luminescence, basal, 48 h, cytotoxicity control for HCV replication inhibitor project, primary screen (AID 1143); conditions: higher = more signal, called active from +8 up or from −8 down;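 further: Huh7 hepatoma cells carrying a hepatitis C replication reporter with no stimulus; test concentration not given here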
[12] = Pseudomonas biofilm growth suppression – PAO1 strain, BacTiter-Glo luminescence, LB-PBS, primary screen (AID 1144); conditions: P. aeruginosa PAO1 biofilm, 12 h, higher = more signal
[13] = basal CRE-LacZ reporter activity in PC12 – cell-based, unstimulated, primary screen (AID 1145); conditions: no forskolin, luminescence, 4.5 h, higher = more signal, called active from +8 up or from −8 down
[14] = forskolin-driven CRE-LacZ activity in PC12 – cell-based, CRE-LacZ reporter, forskolin-stimulated, primary screen (AID 1146); conditions: luminescence, 4.5 h, higher = more signal, called active from +8 up or from −8 down;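 further: PC12 cells with 6xCRE LacZ reporter stimulated by forskolin 10 µM; beta-galactosidase reporter signal reflecting CREB driven transcription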
[15] = molecular target: Streptavidin (Streptomyces avidinii) (UniProt P22629); assay: compounds binding control protein streptavidin – biophysical, small-molecule microarray, 635/667 nm fluorescence, artefact control for SMM compound annotation, primary screen (AID 1147); conditions: higher = more signal;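 further: signal reflects streptavidin binding to arrayed compounds as a control protein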
[16] = probe aInhba binding on compound microarray – biochemical, small-molecule microarray, 635/667 nm fluorescence, primary screen (AID 1148); conditions: higher = more signal;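 further: score merges 667nm spot fluorescence with signal-to-noise for antibody binding to printed compounds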
Torsin-1A (Homo sapiens) [17] = molecular target: Torsin-1A (Homo sapiens) (UniProt O14656); assay: TOR1A wild-type binding on microarray – cell lysate, small-molecule microarray, lysate, 635/667 nm, primary screen (AID 1149); conditions: COS7 hTOR1A-WT lysate, 635 nm fluorescence, higher = more signal
Torsin-1A (Homo sapiens) [18] = molecular target: Torsin-1A (Homo sapiens) (UniProt O14656); assay: torsin A mutant lysate binding on microarrays – cell lysate, small-molecule microarray, COS7 lysate, 635/667 nm fluorescence, primary screen (AID 1150); conditions: COS7 hTOR1A mutant lysate, 635 nm fluorescence, higher = more signal;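 further: score pools 667 nm emission and signal to noise measuring lysate protein binding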
[19] = test system: Sonic hedgehog protein (Shh); assay: Sonic hedgehog microarray binding compounds – biochemical, small-molecule microarray, 635/667 nm fluorescence, primary screen (AID 1151); conditions: 635 nm fluorescence, higher = more signal;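 further: Shh protein binding to compounds spotted on small-molecule microarray slides; score combines spot fluorescence intensity with signal-to-noise across triplicate slides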

Sequence of Streptavidin (Streptomyces avidinii) (P22629 whole entry, looked up): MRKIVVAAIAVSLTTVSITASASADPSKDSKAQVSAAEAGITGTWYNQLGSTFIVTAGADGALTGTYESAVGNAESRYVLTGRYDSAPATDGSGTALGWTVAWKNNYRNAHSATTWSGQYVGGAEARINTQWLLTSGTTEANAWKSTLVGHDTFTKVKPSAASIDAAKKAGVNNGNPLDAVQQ
Sequence of Fibroblast growth factor 2 (Homo sapiens) (P09038 whole entry, looked up): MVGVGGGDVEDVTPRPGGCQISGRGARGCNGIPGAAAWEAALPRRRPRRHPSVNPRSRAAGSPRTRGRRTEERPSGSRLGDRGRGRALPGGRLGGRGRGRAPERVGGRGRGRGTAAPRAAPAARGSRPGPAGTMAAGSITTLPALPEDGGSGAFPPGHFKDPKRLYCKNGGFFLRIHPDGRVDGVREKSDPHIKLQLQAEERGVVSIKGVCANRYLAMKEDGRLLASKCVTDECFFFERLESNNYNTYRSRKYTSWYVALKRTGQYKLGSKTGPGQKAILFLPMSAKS
Sequence of Follistatin (Homo sapiens) (P19883 whole entry, looked up): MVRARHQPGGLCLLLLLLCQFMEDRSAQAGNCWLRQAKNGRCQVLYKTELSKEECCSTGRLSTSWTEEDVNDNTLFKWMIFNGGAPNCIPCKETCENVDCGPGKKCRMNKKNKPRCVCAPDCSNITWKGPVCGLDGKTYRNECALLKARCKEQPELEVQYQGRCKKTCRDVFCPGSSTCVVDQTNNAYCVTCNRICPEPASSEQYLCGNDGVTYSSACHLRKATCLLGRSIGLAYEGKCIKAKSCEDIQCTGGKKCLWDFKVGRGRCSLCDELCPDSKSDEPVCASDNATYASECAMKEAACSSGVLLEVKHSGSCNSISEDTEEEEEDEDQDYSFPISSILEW
Sequence of Luciferin 4-monooxygenase (Photinus pyralis) (P08659 whole entry, looked up): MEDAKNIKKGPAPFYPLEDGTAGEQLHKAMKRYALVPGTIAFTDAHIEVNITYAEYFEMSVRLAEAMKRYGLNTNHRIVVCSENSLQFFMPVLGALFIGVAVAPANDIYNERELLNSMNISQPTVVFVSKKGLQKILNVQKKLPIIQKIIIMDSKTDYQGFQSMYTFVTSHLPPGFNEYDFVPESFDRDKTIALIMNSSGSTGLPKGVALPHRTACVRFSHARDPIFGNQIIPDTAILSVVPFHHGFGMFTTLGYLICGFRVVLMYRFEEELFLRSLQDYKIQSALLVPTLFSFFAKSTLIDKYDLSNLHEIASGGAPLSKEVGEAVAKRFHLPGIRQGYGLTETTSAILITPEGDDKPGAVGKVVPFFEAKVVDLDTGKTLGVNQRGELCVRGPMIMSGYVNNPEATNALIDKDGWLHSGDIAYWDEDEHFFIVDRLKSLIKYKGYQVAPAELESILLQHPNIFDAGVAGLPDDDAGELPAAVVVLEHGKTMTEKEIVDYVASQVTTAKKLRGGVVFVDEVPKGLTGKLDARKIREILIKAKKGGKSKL
Sequence of Focal adhesion kinase 1 (Homo sapiens) (Q05397 whole entry, looked up): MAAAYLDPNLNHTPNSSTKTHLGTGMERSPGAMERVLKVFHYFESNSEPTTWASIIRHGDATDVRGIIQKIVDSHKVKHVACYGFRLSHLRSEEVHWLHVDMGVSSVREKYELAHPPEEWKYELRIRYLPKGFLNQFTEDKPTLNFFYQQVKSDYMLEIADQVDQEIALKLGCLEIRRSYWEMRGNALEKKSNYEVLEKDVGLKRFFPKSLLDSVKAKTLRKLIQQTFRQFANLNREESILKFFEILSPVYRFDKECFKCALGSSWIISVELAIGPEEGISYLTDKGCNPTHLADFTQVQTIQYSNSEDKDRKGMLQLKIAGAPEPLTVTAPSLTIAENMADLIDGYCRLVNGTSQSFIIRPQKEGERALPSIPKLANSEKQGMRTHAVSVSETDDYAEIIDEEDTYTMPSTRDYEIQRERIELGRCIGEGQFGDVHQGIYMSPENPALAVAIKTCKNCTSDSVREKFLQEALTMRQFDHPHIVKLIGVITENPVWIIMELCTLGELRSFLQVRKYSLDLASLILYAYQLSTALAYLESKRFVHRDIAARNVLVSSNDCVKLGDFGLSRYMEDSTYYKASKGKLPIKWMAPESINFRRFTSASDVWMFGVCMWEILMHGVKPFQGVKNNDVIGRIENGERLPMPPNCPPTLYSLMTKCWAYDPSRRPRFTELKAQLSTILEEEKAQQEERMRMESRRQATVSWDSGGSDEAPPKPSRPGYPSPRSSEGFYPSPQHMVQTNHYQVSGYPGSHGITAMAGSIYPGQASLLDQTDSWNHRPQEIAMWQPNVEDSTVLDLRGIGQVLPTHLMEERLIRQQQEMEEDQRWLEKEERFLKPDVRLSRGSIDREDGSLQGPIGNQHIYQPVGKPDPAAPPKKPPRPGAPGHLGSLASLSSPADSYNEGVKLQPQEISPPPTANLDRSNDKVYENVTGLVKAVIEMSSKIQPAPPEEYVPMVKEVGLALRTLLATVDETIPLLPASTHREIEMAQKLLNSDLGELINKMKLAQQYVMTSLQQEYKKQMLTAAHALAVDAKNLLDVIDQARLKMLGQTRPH
Sequence of Torsin-1A (Homo sapiens) (O14656 whole entry, looked up): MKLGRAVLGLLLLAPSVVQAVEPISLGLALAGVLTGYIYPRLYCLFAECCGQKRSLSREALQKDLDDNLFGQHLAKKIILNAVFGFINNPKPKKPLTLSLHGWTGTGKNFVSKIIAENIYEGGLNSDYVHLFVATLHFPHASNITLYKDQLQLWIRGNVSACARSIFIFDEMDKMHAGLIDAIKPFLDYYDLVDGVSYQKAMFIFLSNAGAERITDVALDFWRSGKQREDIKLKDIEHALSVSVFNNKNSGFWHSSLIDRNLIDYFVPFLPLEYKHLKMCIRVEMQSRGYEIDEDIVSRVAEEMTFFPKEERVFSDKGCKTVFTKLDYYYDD

Row | Structure (SMILES) | composite z-score [1] | composite z-score [2] | composite z-score [3] | composite z-score [4] | composite z-score [5] | composite z-score [6] | z-score [7] | composite z-score (Lefty1) | composite z-score [8] | z-score [9] | composite z-score [10] | z-score [11] | z-score [12] | z-score [13] | z-score [14] | composite z-score [15] | composite z-score [16] | composite z-score (Torsin-1A (Homo sapiens) [17]) | composite z-score (Torsin-1A (Homo sapiens) [18]) | composite z-score [19]
1 | C=CCC(OC(C)=O)[C@@H]1[C@@H](N(Cc2ccc(-c3ccccc3)cc2)C(=O)Cc2ccc(F)cc2)c2cc(OCCCO)ccc2N1C(=O)c1ccc2ccccc2n1 (stereo not given in full) | -0.26 | -0.0475 | -0.312 | 0.165 | 0.177 | 0.253 | 1.94 | -0.192 | 0.216 | -1.26 (inactive) | -0.212 | 0.0753 (inactive) | -0.201 (inactive) | 2.31 (inactive) | -0.116 (inactive) | 0.171 | 0.151 | 0.226 | 0.0886 | 0.321
2 | CN1C=C(C(=O)OCCS(C)(=O)=O)C(C(=O)OCCS(C)(=O)=O)=CC(CCCO)=CC1C1CC1 (stereo not given) | 0.464 | -0.202 | 0.686 | 0.901 | 0.186 | -0.275 | 0.664 | 0.889 | 0.288 | -0.0115 (inactive) | -0.102 | -0.134 (inactive) | -0.483 (inactive) | -0.844 (inactive) | -0.657 (inactive) | 0.207 | -0.128 | -0.0089 | 0.344 | 0.501
3 | O=C(NCc1ccccc1)[C@]1(CCS(=O)(=O)c2ccccc2)N=C(c2ccc(OCCCO)cc2)O[C@@H]1c1ccccc1 | 1 | 1.18 | 0.471 | 0.939 | 0.919 | -0.0072 | -0.864 | 0.469 | 0.785 | 0.781 (inactive) | 0.721 | -2.63 (inactive) | -0.422 (inactive) | -1.04 (inactive) | 0.0925 (inactive) | 0.959 | 0.111 | 0.129 | 0.585 | 0.16
4 | O=C1O[C@@H](c2ccccc2)[C@@H](c2ccccc2)N2[C@@H](c3ccc(O)cc3)[C@]3(C(=O)Nc4ccc(C#CC5(O)CCCCCC5)cc43)[C@@H](C(=O)N3CCCCCCC3)[C@H]12 | 1.47 | 1.26 | 2.74 | 0.962 | 1.47 | 1.62 | -0.15 | 1.68 | 1.4 | -0.593 (inactive) | 1.74 | -2.41 (inactive) | -1.55 (inactive) | 0.362 (inactive) | -0.981 (inactive) | 3.13 | 1.67 | 2.71 | 2.35 | 2.27
5 | CCOC(=O)C[C@H]1[C@H](OC(=O)c2ccc(-c3ccccc3)cc2)[C@@H](NC(=O)c2ccc(-c3ccccc3)cc2)c2cc(OCCCO)ccc2N1C(=O)Cc1ccc(OC)cc1 | 0.296 | 0.226 | 0.315 | 0.656 | 0.13 | -0.167 | 0.322 | -0.245 | -0.0591 | 0.735 (inactive) | 0.0386 | -0.477 (inactive) | -0.402 (inactive) | -0.448 (inactive) | -0.494 (inactive) | 0.745 | 0.0301 | -0.205 | 0.119 | -0.195
6 | Cc1cc(C)c(C(O)C2C=CC3C(=O)N(C)C(=O)C3N2Nc2ccccc2)c(C)c1 (stereo not given) | 1.83 | 0.496 | 0.471 | 0.992 | 0.72 | -0.0568 | 0.362 | -0.765 | 0.847 | 0.568 (inactive) | 0.701 | 1.06 (inactive) | 0.3 (inactive) | 0.246 (inactive) | -0.354 (inactive) | 0.66 | 1.55 | 0.405 | 0.738 | -0.0207
7 | CN1C(=O)C2C(C1=O)C1C=C(CCCO)C2C(c2cccs2)N1C (stereo not given) | 0.121 | -0.612 | -0.0834 | -0.234 | 0.143 | 0.0096 | 1.15 | -0.76 | -0.1 | -0.39 (inactive) | 0.0691 | -0.273 (inactive) | 0.0748 (inactive) | 0.236 (inactive) | 0.289 (inactive) | -0.96 | 0.141 | -0.381 | -0.332 | -0.11
8 | Cc1ccccc1C(O)C1C=CC2C(=O)N(C)C(=O)C2N1Nc1ccccc1 (stereo not given) | 1.23 | 1.16 | 0.175 | 1.01 | 0.459 | -0.462 | 0.0888 | -0.395 | 1.38 | 0.292 (inactive) | 0.125 | 0.881 (inactive) | 0.149 (inactive) | -0.522 (inactive) | -0.0967 (inactive) | 1.69 | 0.112 | 0.0494 | 0.303 | -0.0269
9 | N[C@@H](Cc1ccccc1)Cn1cc(-c2ccccc2)nn1 | -0.0727 | 0.184 | -0.0983 | 0.274 | 0.219 | -0.311 | 0.805 | -0.155 | 0.441 | -1.32 (inactive) | -0.15 | -2.58 (inactive) | -0.244 (inactive) | 0.0035 (inactive) | 0.292 (inactive) | 0.861 | -0.0963 | -0.0409 | -0.0827 | 0.0939
10 | O=C1C[C@]2(c3ccc([N+](=O)[O-])cc3)C(=O)N(CC(F)(F)F)c3cc(CO)ccc3[C@H]2N1CC12CC3CC(CC(C3)C1)C2 | -0.239 | -0.369 | 0.0419 | -1.16 | 0.77 | 0.0808 | 0.297 | 0.551 | 0.122 | 1.09 (inactive) | -0.171 | -1.89 (inactive) | -0.892 (inactive) | -0.698 (inactive) | 0.0632 (inactive) | -0.143 | 0.0091 | -0.662 | -0.156 | 0.277
